PubChem BioAssay AID493169 (National Center for Advancing Translational Sciences (NCATS), 2011)
Records with an inconclusive call do not appear. Unmarked numbers belong to inactive results. Calls of active or inactive are those of the source. Calls come from the whole dose curve; as a rule, active = well fitted inhibition curve with a large enough effect; inconclusive = small, poorly fitted or top-dose-only effect; inactive = flat fitted curve, though single readings scatter.

test: CHOP2 Reporter Counterscreen Assay for Inhibitors of Ubiquitin-specific Protease USP2a; settings: purified enterokinase, fluorogenic substrate, 485/531 nm; series mostly up to 38.3 µM; activity change, negative = inhibition: at the top concentration;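 note: activated enterokinase alone at 50 pM in a cell-free format rather than USP2a or CHOP2; nearly all actives have a fitted effect of over 55% in size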
Method in brief: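 Fluorescence (485/531 nm) read 10 min after adding 25nM reporter substrate to 50 pM activated EK preincubated 30 min RT with compound; Tris pH 8.0/CaCl2/CHAPS buffer. Data normalized to buffer-alone inhibition; concentration-response curves fitted.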
% is set by controls: 0 for no effect and ±100 for the full control effect; potency is the fitted concentration of half-maximal effect.

SMILES | activity change, negative = inhibition [%] | Potency
C=C(CCC(=O)c1ccccc1)C(=O)c1ccccc1 | 1.79 | –
CCOc1ccc2[nH]c(=O)c(CN(Cc3nnnn3Cc3ccco3)C3CCCCC3)cc2c1 | -8.56 | –
Cc1cc2c(c(=O)n1CC1CCCO1)C(c1ccco1)C(C#N)=C(N)O2 (stereo not given) | 1.78 | –
Clc1ccccc1-c1nnc2sc(-c3cccs3)nn12 | -19.6 | –
O=C1c2ccccc2CCC12N=NCC2c1ccc(Br)cc1 (stereo not given) | -2.24 | –
Cc1[nH]c2ccccc2c1C(c1ccccn1)c1c(C)[nH]c2ccccc12 | -6.71 | –
Cc1ccc(C(=O)NCCCc2ccccc2)s1 | 2.08 | –
NC(=O)C[C@@H]1N[C@]2(C(=O)Nc3ccccc32)[C@@H]2C(=O)N(c3cc(C(F)(F)F)ccc3Cl)C(=O)[C@H]12 | 4.19 | –
Nc1nc(NCCO)nc(NCC2CCCO2)c1[N+](=O)[O-] (stereo not given) | 2.32 | –
NS(=O)(=O)c1ccc(NC(=O)/C=C/c2cn(-c3ccccc3)nc2-c2cccc(Cl)c2)cc1 | -9.99 | –
O=C(Oc1ccccc1C(=O)Nc1ccccc1)c1ccccc1Br | -2.06 | –
Cc1cc(C(=O)NCc2ccco2)on1 | -7.56 | –
CCOC(=O)C(C)Sc1nnc(Cn2c(=O)sc3ccccc32)n1-c1ccccc1 (stereo not given) | -1.3 | –
COc1ccc(/C=C2\SC(=S)N(NS(=O)(=O)c3ccc(C)cc3)C2=O)c(OC)c1 | -25.7 | –
COCCn1c(SCC(=O)Nc2cc(C)on2)nnc1-c1ccccc1 | -0.447 | –
CC(C)(C)C1CCc2nc(NC(=O)Cc3cn4ccsc4n3)sc2C1 (stereo not given) | -4.53 | –
CC(C)c1ccc(NC(=O)C(c2ccc3c(c2)OCO3)N2CCCCC2)cc1 (stereo not given) | 0.102 | –
OCCN(Cc1ccccc1)c1ncnc2sccc12 | 2.84 | –
O=C1/C(=C/C=C/c2ccco2)SC(=S)N1c1ccc(O)cc1 | – | 2.82 µM (active)
Cc1cc(C(=O)OCC(=O)c2cccc([N+](=O)[O-])c2)c2cccc(C)c2n1 | 0.46 | –

SMILES | activity change, negative = inhibition [%] | Potency
Cc1ccc(C2=[N+]([O-])C(C)N(O)C2(C)C)o1 (stereo not given) | -0.491 | –
C/C(Cn1nnc2ccccc21)=N\OC(=O)c1ccccc1C | 3.79 | –
COc1ccc(Cl)cc1S(=O)(=O)Nc1cccc(C(=O)O)c1 | -0.065 | –
Nn1c(Nc2ccccc2)nc2ccccc2c1=O | 6.66 | –
Cc1ccc(/C=C/S(=O)(=O)N2CCC(C(=O)O)CC2)cc1 | 0.0087 | –
Fc1ccc(-c2nnn(Cc3nc4ccccc4s3)n2)cc1 | -0.729 | –
Cc1ccc(OCC(=O)Nc2ccc(N3CCCC3)cc2)cc1C | – | 10 µM (active)
Cc1noc(NS(=O)(=O)c2ccc(N3CC(O)=C(c4ccccc4)C3=N)cc2)c1C | 0.63 | –
CCCCCCCCCC[N+](C)(C)CC/C=C1/c2ccccc2Sc2ccc(Cl)cc21 | – | 7.94 µM (active)
COc1cc(/C=N/NC(=O)c2cc(-c3ccccc3)nc3ccccc23)ccc1O | -2.73 | –
Cc1cc(N2CCC(C(=O)NC3CC3)CC2)nc(-c2ccccc2)n1 | -2.34 | –
O=C1NCC(CN(c2ccccc2)c2ccccc2)O1 (stereo not given) | 0.268 | –
CCOc1cc(N2CCOCC2)c(OCC)cc1NC(=O)Cc1cn2ccsc2n1 | 5.43 | –
O=C(c1ccco1)N1CCN(C(c2cccs2)c2sc3ncnn3c2O)CC1 (stereo not given) | 1.66 | –
O=C(CSc1ccc2nnc(-c3cccc(F)c3)n2n1)N1CCCc2ccccc21 | -4.68 | –
Nc1cc(=O)[nH]c(SCc2cccc(Cl)c2)n1 | 6.13 | –
O=C(Nc1ccc(N2CCCC2)cc1)c1ccc(Br)cc1 | – | 5.01 µM (active)
O=C(CCSCc1ccc(Cl)cc1)NCCc1ccccc1 | -0.319 | –
C=CCOc1cccc(C2C(C(=O)c3ccco3)=C(O)C(=O)N2CCN(CC)CC)c1 (stereo not given) | 2.38 | –
Cc1ccc([C@@H]2CC=C(C(=O)O)[C@H](c3cccc(Cl)c3)N2S(=O)(=O)c2ccc(C)cc2)cc1 | -8.06 | –
